Some of the results follow. A number with no mark means an inactive call.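 Rule for the calls: active = fluorescence interference ratio at or above 1.2, signal boosting, or at or below 0.8, signal quenching; inactive = ratio between 0.8 and 1.2.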

A short description of this test: signal quenchers or enhancers, Cy5-oligo/SSB – biochemical, E. coli SSB, selected ChemBridge compounds, artefact control for HCV NS3 helicase inhibitor project (AID 720487).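 Note: ratio of compound well signal to mean negative control signal so 1 means no effect.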 To be noted: Cy5-dT15/E. coli SSB fluorescence interference; at 100 µM; actives lie on both sides.

`CCOc1cc(C=C2C(=O)NC(=O)NC2=O)cc(Br)c1OCCOc1ccccc1C`: the fluorescence interference ratio is 0.894.

Values taken from PubChem BioAssay AID720487 (Milwaukee Institute for Drug Discovery, 2013).
